Consider 28 sequences from the supplement of paper PMC3545927.

In the assay the target is furin, P09958. As to the kind of experiment: furin cleavage Z-score vs untreated control; higher = more cleavage, active = 3.5 or more, inactive = 1 or less, 8 variable residues between constant flanks. The procedure, abridged:
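Sequencing of released DNA, tagged with adapters by PCR, gave read counts used as abundance. That DNA was freed when purified furin cut N-terminally bead-bound 8-mer peptides fused to a cDNA oligonucleotide, in 0.01 ml reactions at 1:10 enzyme:substrate in 50 mM HEPES pH 7.5 with CaCl2 and NaCl, lasting 7.5, 15 or 30 min. The cleavage Z-score was the lowess-adjusted log count versus furin-free reactions, scaled by median absolute deviation.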

The list shows a part of the results. No count for the full screen is at hand.

Sequence of furin, P09958 (P09958 whole entry, the tested form may be a part): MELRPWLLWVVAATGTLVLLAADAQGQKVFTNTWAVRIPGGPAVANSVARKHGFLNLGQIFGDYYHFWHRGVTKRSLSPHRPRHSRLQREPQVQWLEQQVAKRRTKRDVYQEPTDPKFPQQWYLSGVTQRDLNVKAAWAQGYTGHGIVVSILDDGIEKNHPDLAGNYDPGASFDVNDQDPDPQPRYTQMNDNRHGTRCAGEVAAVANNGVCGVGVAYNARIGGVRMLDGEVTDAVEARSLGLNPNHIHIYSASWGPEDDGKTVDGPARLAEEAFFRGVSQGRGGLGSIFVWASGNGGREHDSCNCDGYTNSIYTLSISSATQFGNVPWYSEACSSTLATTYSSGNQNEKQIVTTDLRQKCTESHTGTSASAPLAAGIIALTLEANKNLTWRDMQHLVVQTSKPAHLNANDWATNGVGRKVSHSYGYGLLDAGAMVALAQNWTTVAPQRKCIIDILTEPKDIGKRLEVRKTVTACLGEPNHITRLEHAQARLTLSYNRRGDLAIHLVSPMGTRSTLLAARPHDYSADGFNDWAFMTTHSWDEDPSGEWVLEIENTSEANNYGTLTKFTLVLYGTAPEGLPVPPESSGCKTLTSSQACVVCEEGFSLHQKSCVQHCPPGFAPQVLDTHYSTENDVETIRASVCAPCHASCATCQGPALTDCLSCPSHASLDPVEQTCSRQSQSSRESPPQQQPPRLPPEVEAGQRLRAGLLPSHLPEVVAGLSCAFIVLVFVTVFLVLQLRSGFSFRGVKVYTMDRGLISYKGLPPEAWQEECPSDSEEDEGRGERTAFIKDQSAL

Regarding CASWHLNSTAAGNASASA [HC370], the “furin cleavage Z-score” value was 0.22 (inactive) (7.5 min), -0.449 (inactive) (15 min) and 0.876 (inactive) (30 min).

CASTPCSAHHAGNASASA [HC2575]: the “furin cleavage Z-score” value reads like this: (7.5 min) -0.38 (inactive); (15 min) -0.288 (inactive); (30 min) 0.459 (inactive).

With CARPWRDLPEAGNASASA [FS-3031], the “furin cleavage Z-score” value reads like this: (7.5 min) -1.17 (inactive); (15 min) 0.355 (inactive); (30 min) -0.221 (inactive).

Turning to CADSRGSLLSAGNASASA [HC734], the “furin cleavage Z-score” value was -0.053 (inactive) (7.5 min), -0.939 (inactive) (15 min) and -0.328 (inactive) (30 min).

Regarding CARRRRCLNGAGNASASA [FS-1783], the “furin cleavage Z-score” value is 5.37 (active) (7.5 min), 5.63 (active) (15 min) and 3.81 (active) (30 min).

For CARRRRSLPEAGNASASA [FS-2796], the “furin cleavage Z-score” value reads like this: (7.5 min) 9.29 (active); (15 min) 10.5 (active); (30 min) 8.81 (active).

As for CAKRRRSLHHAGNASASA [FS-1672], the “furin cleavage Z-score” value runs as follows: (7.5 min) 4.3 (active); (15 min) 5.5 (active); (30 min) 6.07 (active).

Regarding CARRRRSFRRAGNASASA [FS-376], the “furin cleavage Z-score” value (7.5 min) is 5.2 (active), the “furin cleavage Z-score” value (15 min) was 6.31 (active) and the “furin cleavage Z-score” value (30 min) was 8.15 (active).

For CATSPCSGSWAGNASASA [HC1857], the “furin cleavage Z-score” value by setting is: (7.5 min) -0.464 (inactive); (15 min) -0.0771 (inactive); (30 min) -1.88 (inactive).

Turning to CASFPCSAHLAGNASASA [HC2487], the “furin cleavage Z-score” value is, setting by setting: (7.5 min) -0.137 (inactive); (15 min) -0.966 (inactive); (30 min) -0.392 (inactive).

For CAQPIPKARRAGNASASA [HC192], the “furin cleavage Z-score” value was -0.161 (inactive) (7.5 min), 1.41 (15 min) and -0.434 (inactive) (30 min).

Consider CAGVYLLPRRAGNASASA [HC177], for which the “furin cleavage Z-score” value (7.5 min) is -0.35 (inactive), the “furin cleavage Z-score” value (15 min) was 0.113 (inactive) and the “furin cleavage Z-score” value (30 min) was 0.636 (inactive).

As to CARPLRSSERAGNASASA [FS-2056], the “furin cleavage Z-score” value runs as follows: (7.5 min) -0.31 (inactive); (15 min) -0.454 (inactive); (30 min) -0.848 (inactive).

As to CAQPTRSKRRAGNASASA [FS-140], the “furin cleavage Z-score” value was 8.89 (active) (7.5 min), 11.6 (active) (15 min) and 8.5 (active) (30 min).

Regarding CAGPLRSKRRAGNASASA [FS-128], the “furin cleavage Z-score” value is, setting by setting: (7.5 min) 3.54 (active); (15 min) 3.82 (active); (30 min) 0.894 (inactive).

Turning to CARPTRPLEVAGNASASA [FS-2747], the “furin cleavage Z-score” value was -0.707 (inactive) (7.5 min), -0.831 (inactive) (15 min) and 0.199 (inactive) (30 min).

Take CARLHRFAPPAGNASASA [HC1225]: the “furin cleavage Z-score” value reads like this: (7.5 min) -1.52 (inactive); (15 min) 1.01; (30 min) 0.153 (inactive).

CARSFRSVRSAGNASASA [FS-3233]: the “furin cleavage Z-score” value was -0.0905 (inactive) (7.5 min), 1.16 (15 min) and 1.57 (30 min).

For the sequence CARQLRSAPPAGNASASA [FS-2758], the “furin cleavage Z-score” value (7.5 min) turned out to be 3.01, the “furin cleavage Z-score” value (15 min) was 4.5 (active) and the “furin cleavage Z-score” value (30 min) is 4.16 (active).

Turning to CARLPRSVRSAGNASASA [FS-1263], the “furin cleavage Z-score” value is 5.43 (active) (7.5 min), 4.73 (active) (15 min) and 4.77 (active) (30 min).

Regarding CARLPRSAPPAGNASASA [FS-2572], the “furin cleavage Z-score” value (7.5 min) is 5.97 (active), the “furin cleavage Z-score” value (15 min) is 5.41 (active) and the “furin cleavage Z-score” value (30 min) was 5.19 (active).

Turning to CARLPRGAEAAGNASASA [FS-1743], the “furin cleavage Z-score” value reads like this: (7.5 min) 3.99 (active); (15 min) 2.77; (30 min) 3.19.

As for CALLISQAEAAGNASASA [HC530], the “furin cleavage Z-score” value was -0.545 (inactive) (7.5 min), -1.15 (inactive) (15 min) and -0.368 (inactive) (30 min).

With CARLGRQVDSAGNASASA [FS-1738], the “furin cleavage Z-score” value (7.5 min) is 0.0659 (inactive), the “furin cleavage Z-score” value (15 min) is 0.283 (inactive) and the “furin cleavage Z-score” value (30 min) is 1.6.

In the case of CARRQRGAEAAGNASASA [FS-1782], the “furin cleavage Z-score” value (7.5 min) is 0.38 (inactive), the “furin cleavage Z-score” value (15 min) is -0.365 (inactive) and the “furin cleavage Z-score” value (30 min) was determined as 1.17.

With CAPAPSGCPPAGNASASA [HC1346], the “furin cleavage Z-score” value was -1.72 (inactive) (7.5 min), -0.997 (inactive) (15 min) and -0.764 (inactive) (30 min).

For CARFWKSAPPAGNASASA [FS-2140], the “furin cleavage Z-score” value is -0.578 (inactive) (7.5 min), 0.202 (inactive) (15 min) and -1.15 (inactive) (30 min).

On to CAMTRYSAPPAGNASASA [HC1542], for which the “furin cleavage Z-score” value (7.5 min) worked out at 1.05, the “furin cleavage Z-score” value (15 min) is -0.0414 (inactive) and the “furin cleavage Z-score” value (30 min) was -1.39 (inactive).
